The values below come from PubChem BioAssay (EPA / NIEHS).

Inconclusive results are not listed. Where a structure was tested more than once in an assay, its records may differ in their call. Calls of active or inactive are those of the source. Rule for the calls, unless noted: active = hit-call score of the fitted dose curve at least 0.9, where 1 is the maximum; inactive = score below 0.9.

Read-out in assay [1]: Monokine induced gamma interferon (MIG), CXCL9 (gene 4283)
Kind of assay: BSK_3C_MIG: BioMAP Diversity Plus: 3C Assay for Monokine induced gamma interferon (MIG) Biomarker Activity (AID 2283021).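 For AC50: MIG protein level measured by immunoassay in the treated endothelial cultures.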 The following applies: primary human endothelial cells (HUVEC); actives raise or lower the signal. Put shortly: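 Primary human umbilical vein endothelial cells in the 3C system were exposed to chemical for 24 h, after which MIG was quantified by ELISA. Activity was fitted bidirectionally against DMSO as negative control and baseline.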

Assay [2] in a line: BSK_3C_SRB: Viability Assessment in the BioMAP Diversity Plus: 3C Assay (AID 2283023).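 Note: fitted both ways against DMSO so a hit may be signal rise or drop.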 The following applies: primary human endothelial cells (HUVEC). Summed up: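 Primary human umbilical vein endothelial cells in the 3C system were read 24 h after compound dosing. Total protein was stained with 0.1% sulforhodamine B after 10% TCA fixation and read at 560 nm, with bidirectional fitting against DMSO as baseline.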

Read-out in assay [3]: Matrix Metallopeptidase 1 (MMP1), MMP1 (gene 4312)
Kind of assay: BSK_BE3C_MMP1: BioMAP Diversity Plus: BE3C Assay for Matrix Metallopeptidase 1 (MMP1) Biomarker Activity (AID 2283024). As to conditions: primary human bronchial epithelial cells; actives raise or lower the signal. Summed up:
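Primary human bronchial epithelial cells were dosed with test chemicals, and MMP1 levels were measured by ELISA 24 h later. Data were fitted bidirectionally against DMSO as the negative control and activity baseline.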

Assay [4] can be described thus: BSK_3C_Vis: BioMAP Diversity Plus: 3C Assay for Morphology Visualization (AID 2283025).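 Note: fitted both ways so gain or loss versus DMSO counts.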 As to conditions: primary human endothelial cells (HUVEC). Summed up:
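Human umbilical vein endothelial cells in the 3C system were imaged by light microscopy 24 h after chemical dosing to record cell morphology. Activity was fitted bidirectionally against DMSO as negative control and baseline; the endpoint serves as a background control.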

Read-out in assay [5]: Pselectin, SELP (gene 6403)
Kind of assay: BSK_4H_Pselectin: BioMAP Diversity Plus: 4H Assay for Pselectin Biomarker Activity (AID 2283026). As to conditions: primary human endothelial cells (HUVEC); actives raise or lower the signal. Summed up: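 Primary human umbilical vein endothelial cells were exposed to test chemical for 24 h, then cell-surface P-selectin was quantified by ELISA. Activity was fitted bidirectionally against DMSO as negative control and baseline.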

The nature of assay [6]: BSK_4H_SRB: Viability Assessment in the BioMAP Diversity Plus: 4H Assay (AID 2283027).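 For AC50: curves fitted both ways versus DMSO so AC50 may be loss or gain.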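 Note: cells exposed to compound for 24 h before staining.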 The following applies: primary human endothelial cells (HUVEC). Put shortly: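 Human umbilical vein endothelial cells were dosed with chemical and, after 24 h, fixed with 10% TCA, stained with 0.1% sulforhodamine B, and read at 560 nm to give total protein as a cytotoxicity measure. Bidirectional fitting relative to DMSO control.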

Assay [7] in a line: BSK_BE3C_SRB: Viability Assessment in the BioMAP Diversity Plus: BE3C Assay (AID 2283028).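 For AC50: fitted both ways so AC50 may mark signal gain or loss versus DMSO.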 The following applies: primary human bronchial epithelial cells. Summed up:
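Human primary bronchial epithelial cells were exposed to test chemicals for 24 h. Total protein in parallel cultures was then measured by staining with 0.1% sulforhodamine B after 10% TCA fixation, with absorbance read at 560 nm. Activity was fitted bidirectionally against DMSO.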

Read-out in assay [8]: Thrombomodulin, THBD (gene 7056)
Kind of assay: BSK_3C_Thrombomodulin: BioMAP Diversity Plus: 3C Assay for Thrombomodulin Biomarker Activity (AID 2283029). The following applies: primary human endothelial cells (HUVEC); actives raise or lower the signal. Put shortly: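 Primary human umbilical vein endothelial cells (3C system) were exposed to chemical for 24 h, then thrombomodulin levels were measured by ELISA. Activity was fitted bidirectionally against the DMSO negative control as baseline.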

Read-out in assay [9]: Urokinase-type plasminogen activator receptor (uPAR), PLAUR (gene 5329)
Kind of assay: BSK_4H_uPAR: BioMAP Diversity Plus: 4H Assay for Urokinase-type plasminogen activator receptor (uPAR) Biomarker Activity (AID 2283030). As to conditions: primary human endothelial cells (HUVEC); actives raise or lower the signal. Put shortly: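 Primary human umbilical vein endothelial cells were exposed to chemical for 24 h before cell-surface uPAR was quantified by ELISA. Activity was fitted bidirectionally against the DMSO negative control baseline.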

Read-out in assay [10]: Vascular endothelial growth factor receptor 2 (Homo sapiens) (UniProt P35968)
Kind of assay: BSK_4H_VEGFRII: BioMAP Diversity Plus: 4H Assay for Vascular endothelial growth factor receptor 2 (VEGFR2) Biomarker Activity (AID 2283031). As to conditions: primary human endothelial cells (HUVEC); actives raise or lower the signal. Summed up:
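Primary human umbilical vein endothelial cells in the BioMAP 4H system were dosed with test chemical, and 24 h later VEGFRII was measured by ELISA. Activity was fitted bidirectionally against DMSO as negative control and baseline.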

Read-out in assay [11]: Human Leukocyte Antigen - DR isotype (HLADR), HLA-DRA (gene 3122)
Kind of assay: BSK_BE3C_HLADR: BioMAP Diversity Plus: BE3C Assay for Human Leukocyte Antigen - DR isotype (HLADR) Biomarker Activity (AID 2283032). As to conditions: primary human bronchial epithelial cells; actives raise or lower the signal. Summed up: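 Human primary bronchial epithelial cells in the BE3C system were exposed to chemicals for 24 h, after which HLA-DR levels were quantified by ELISA. Activity was fitted bidirectionally, gain or loss of signal, against DMSO as negative control and baseline.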

Read-out in assay [12]: Vascular cell adhesion molecule 1 (VCAM1), VCAM1 (gene 7412)
Kind of assay: BSK_4H_VCAM1: BioMAP Diversity Plus: 4H Assay for Vascular cell adhesion molecule 1 (VCAM1) Biomarker Activity (AID 2283033).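 For outcome: cell-surface VCAM-1 protein measured by ELISA.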 The following applies: primary human endothelial cells (HUVEC); actives raise or lower the signal. Put shortly:
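Primary human umbilical vein endothelial cells were exposed to chemicals for 24 h, after which VCAM-1 was quantified by ELISA. Responses were fitted bidirectionally against DMSO as negative control and activity baseline.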

Read-out in assay [13]: Interferon-gamma inducible Protein 10 (IP10), CXCL10 (gene 3627)
Kind of assay: BSK_BE3C_IP10: BioMAP Diversity Plus: BE3C Assay for Interferon-gamma inducible Protein 10 (IP10) Biomarker Activity (AID 2283034). As to conditions: primary human bronchial epithelial cells; actives raise or lower the signal. Put shortly: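 Human primary bronchial epithelial cells were exposed to chemicals for 24 hours, after which IP-10 levels were measured by ELISA. Data were fitted bidirectionally against DMSO, which served as the negative control and activity baseline.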

Read-out in assay [14]: Plasminogen activator inhibitor-1 (PAI1), SERPINE1 (gene 5054)
Kind of assay: BSK_BE3C_PAI1: BioMAP Diversity Plus: BE3C Assay for Plasminogen activator inhibitor-1 (PAI1) Biomarker Activity (AID 2283037). As to conditions: primary human bronchial epithelial cells; actives raise or lower the signal. Put shortly:
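Human primary bronchial epithelial cells were exposed to chemical for 24 h, then PAI-1 was quantified by ELISA. Activity was fitted bidirectionally relative to the DMSO negative control baseline.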

Read-out in assay [15]: urokinase plasminogen activator (uPA), PLAU (gene 5328)
Kind of assay: BSK_BE3C_uPA: BioMAP Diversity Plus: BE3C Assay for urokinase plasminogen activator (uPA) Biomarker Activity (AID 2283038).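 For outcome: uPA protein level quantified by ELISA in cell cultures; uPA read one day after compound addition.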 As to conditions: primary human bronchial epithelial cells; actives raise or lower the signal. Summed up:
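Human primary bronchial epithelial cells were exposed to chemical for 24 h, then uPA levels were measured by ELISA. Responses were fitted bidirectionally against DMSO as negative control and baseline. Parallel SRB staining of total protein gauged overt cytotoxicity.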

Read-out in assay [16]: Urokinase-type plasminogen activator receptor (uPAR), PLAUR (gene 5329)
Kind of assay: BSK_BE3C_uPAR: BioMAP Diversity Plus: BE3C Assay for Urokinase-type plasminogen activator receptor (uPAR) Biomarker Activity (AID 2283039).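 For outcome: cells exposed to compound for one day before measurement.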 As to conditions: primary human bronchial epithelial cells; actives raise or lower the signal. Summed up: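 Primary human bronchial epithelial cells were dosed with chemical and harvested 24 h later; uPAR was quantified by ELISA. Activity was fitted bidirectionally against DMSO as negative control and baseline.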

Read-out in assay [17]: Interleukin-6 (IL6), IL6 (gene 3569)
Kind of assay: BSK_CASM3C_IL6: BioMAP Diversity Plus: CASM3C Assay for Interleukin-6 (IL6) Biomarker Activity for (AID 2283040). As to conditions: primary human coronary artery smooth muscle cells; actives raise or lower the signal.

Read-out in assay [18]: Tissue plasminogen activator (tPA), PLAT (gene 5327)
Kind of assay: BSK_BE3C_tPA: BioMAP Diversity Plus: BE3C Assay for Tissue plasminogen activator (tPA) Biomarker Activity (AID 2283041).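 For outcome: tPA level quantified by ELISA one day after compound addition.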 As to conditions: primary human bronchial epithelial cells; actives raise or lower the signal. Summed up: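 Human primary bronchial epithelial cells were dosed with chemical and tPA biomarker levels measured by ELISA 24 hours later. Activity was fitted bidirectionally against DMSO as negative control and baseline.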

The target in assay [19] is human Vitamin D Receptor (VDR), VDR (gene 7421) (UniProt P11473). Kind of assay: ATG_VDR_TRANS: Attagene TRANS-FACTORIAL HepG2 Assay for human Vitamin D Receptor (VDR) (AID 2283022; active = hit-call score of the fitted dose curve at least 0.9, where 1 is the maximum). Put shortly: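 HepG2 cells were transiently transfected with multiple GAL4-UAS reporter units, so signal reflects exogenous chimeric receptor-Gal4 activity. After 24 h compound exposure, reporter mRNA was measured by RT-PCR, fluorescent labelling and capillary electrophoresis, fitted for gain of signal versus DMSO.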
Sequence of human Vitamin D Receptor (VDR), VDR (gene 7421) (P11473 whole entry, looked up, the tested form may be a part): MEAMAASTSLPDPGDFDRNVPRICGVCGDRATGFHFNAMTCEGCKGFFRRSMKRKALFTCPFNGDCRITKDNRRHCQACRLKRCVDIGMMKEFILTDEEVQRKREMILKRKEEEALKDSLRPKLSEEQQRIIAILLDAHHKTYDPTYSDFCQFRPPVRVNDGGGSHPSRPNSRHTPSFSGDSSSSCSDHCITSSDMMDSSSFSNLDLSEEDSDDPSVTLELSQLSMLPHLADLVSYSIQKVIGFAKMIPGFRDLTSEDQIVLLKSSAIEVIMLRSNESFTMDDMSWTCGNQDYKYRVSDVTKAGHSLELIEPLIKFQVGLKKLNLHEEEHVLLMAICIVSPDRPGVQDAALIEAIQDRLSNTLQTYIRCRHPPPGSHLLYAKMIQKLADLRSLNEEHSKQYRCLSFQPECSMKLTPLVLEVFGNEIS

One may read the AC50 as the concentration at which the activity in the assay is half-maximal.

For `O=S1(=O)CC(Cl)(Cl)C(Cl)(Cl)C1`, the AC50 was 1340 nM (active) in [1]; 5020 nM (active) in [2]; 2150 nM (active) in assay [3]; 20000 nM (active) in assay [4]; 194 nM (active) in [5]; 992 nM (active) in assay [6]. The half-maximal activity concentration (AC50) in [7] was 1180 nM (active); in [9], 921 nM (active); in assay [11], 960 nM (active); in assay [12], 582 nM (active); in assay [13] it was 1070 nM (active); in assay [14], 1610 nM (active). Further, the AC50 in assay [15] is 1080 nM (active); in assay [16], 1660 nM (active); in assay [17] it was 1440 nM (active); in [18], 964 nM (active). The outcome in assay [8] and in [10] was inactive.

Turning to `CC1=CC(C)C(C=O)C(C)C1` (stereo not drawn) (tested in a mixture with another compound), the outcome in [1], in assay [2], in assay [3], in assay [4], in assay [5] and in assay [6] was inactive. The result in [7], in assay [8], in assay [9], in assay [10], in [11] and in assay [12] was inactive. In addition, the result in [13], in assay [14], in assay [15], in [16], in [17] and in assay [18] was inactive.

Turning to `CCCCCCOc1ccc(O)cc1`, in [19], the molecule was classed as inactive.

On to `CC1(C)CC(=O)CC(C)(C)N1`, for which the molecule was called inactive in [19].

Consider `CC(C)N(c1ccccc1)C(C)C`, for which, in assay [19], the molecule was classed as inactive.

`C=COCC1CCC(COC=C)CC1` (stereo not drawn): the outcome in assay [19] was inactive.

As to `c1coc(CNc2ncnc3nc[nH]c23)c1`, in assay [19], the result was inactive.

`CC(C)CCCC(C)(C)O`: the outcome in assay [1], in [2], in assay [3], in assay [5], in assay [6] and in [7] was inactive. Moreover, the result in assay [8], in [9], in assay [10], in assay [11], in assay [12] and in assay [13] was inactive. Further, the result in assay [14], in assay [15], in assay [16], in assay [17] and in [18] was inactive.

Turning to `NNC(=O)OCc1ccccc1`, the outcome in assay [19] was inactive.

With `CCC(C)(CCCC(C)C)OC(C)=O` (stereo not drawn), the call in [19] was inactive.

Regarding `CC(C)(CO)CO`, the outcome in assay [1], in [2], in assay [3], in assay [5], in assay [6] and in assay [7] was inactive. The outcome in assay [8], in [9], in [10], in assay [11], in assay [12] and in assay [13] was inactive. Besides, the result in assay [14], in [15], in [16], in assay [17] and in [18] was inactive. The half-maximal activity concentration (AC50) in assay [5] was 5640 nM (active); in assay [13], 5620 nM (active).

As to `O=[N+]([O-])c1cc(N(CCO)CCO)ccc1NCCO`, the outcome in assay [19] was inactive.

Consider `CN(C)C(=O)Nc1ccccc1`, for which the molecule was called inactive in [19].

As to `OCC=Cc1ccccc1`, the outcome in assay [19] was inactive.

Regarding `COc1ccc(OC)cc1`, in assay [19], the outcome was inactive.

With `CC(=O)CCc1ccc(O)cc1`, in [19], the molecule was classed as inactive.

Consider `NC(=O)c1cccnc1`, for which the call in assay [19] was inactive.

With `CCCCCCCOC(C)=O`, the outcome in assay [19] was inactive.

In the case of `C=C(F)C(=O)OC(C(F)(F)F)C(F)(F)F`, the outcome in assay [1], in assay [2], in [3], in [5], in assay [6] and in assay [7] was inactive. Besides, the outcome in assay [8], in assay [9], in assay [10], in assay [11], in assay [12] and in assay [13] was inactive. The result in assay [14], in [15], in [16], in [17] and in assay [18] was inactive.
